Bioassay records as filed in PubChem.
VACV mCherry inh: vaccinia inhibition (mCherry reporter). Potency, µM (top dose mostly 36.5 µM), for inactives: top-dose activity change, negative = inhibition, hits mostly inhibitors. AID 720579. Vaccinia virus mCherry reporter infection, fluorescence. 310,000 tested, 0.63% active; calls by dose curve; tested in A549 cells; also: % is scaled to controls: 0 for no effect and ±100 for the full control effect; nearly all actives have a fitted effect of over 35% in size
NS1 inh: inhibitors of influenza NS1 protein function; Potency, µM (series often up to 46.1 µM), without a hit: top-dose activity, positive = more growth; 270,000 tested, 0.4% active; calls by dose curve; also: actives are rising curves; nearly all actives have a fitted effect of over 50% in size
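OD600 was taken as the measure of yeast growth restored by compound in an NS1-expressing S. cerevisiae strain. Cells had been washed out of glucose medium and diluted 1:100 into galactose -URA medium, pH 6.0.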
Pf growth 48h: P. falciparum growth inhibition at 48 hours (one generation) | P. falciparum luciferase growth in erythrocytes, 48 h | 310,000 tested, 5.9% active | Potency, µM (highest dose often 28.7 µM), for the others: top-dose activity change, negative = inhibition, hits mostly inhibitors | AID 504832; also: % is scaled to controls: 0 for no effect and ±100 for the full control effect
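A one-generation exposure of luciferase-tagged malaria parasites in RPMI 1640/Albumax erythrocyte culture, 37 C and 5% CO2. Inhibition is inferred from decreased luminescence after adding detection reagent.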
Vaccinia Venus: vaccinia inhibition (Venus reporter) | 330,000 tested, 0.46% active | Potency, µM (top dose mostly 36.5 µM), for inactives: top-dose activity change, negative = inhibition, hits mostly inhibitors | Vaccinia virus Venus reporter expression, fluorescence; calls by dose curve; tested in A549 cells; also: % is scaled to controls: 0 for no effect and ±100 for the full control effect; nearly all actives have a fitted effect of over 30% in size
HCV inh: inhibitors of hepatitis C virus infection; AID 651820; 340,000 tested, 3.4% active; Potency, µM (highest dose often 41.8 µM), inactives show top-dose activity change, negative = inhibition, hits mostly inhibitors; Huh7.5.1 HCVcc-Cre infection, luciferase reporter, 44 h; also: % is scaled to controls: 0 for no effect and ±100 for the full control effect
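Infectious HCVcc-Cre (~0.5 moi) was added to cells just after compound, with cells seeded 4 h earlier at 1,000 per well. Luciferase activity after 44 h culture reported infection; substrate was incubated 15 min at room temperature before reading.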
Pf growth 96h: inhibits malaria parasite growth, 96 h | P. falciparum luciferase reporter growth, 96 h | Potency, µM (titrated, usually from 28.7 µM), for inactives: at the highest dose activity change, negative = inhibition, most hits filed as inhibitors | AID 504834 | 320,000 tested, 6.9% active; also: % is scaled to controls: 0 for no effect and ±100 for the full control effect
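P. falciparum expressing integrated firefly luciferase, in erythrocytes at 2% hematocrit, 0.05% parasitemia, incubated with compounds 96 h at 37 C, 5% CO2. Growth inhibition read as loss of luminescence; two-generation exposure targets delayed-death apicoplast inhibitors.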
* hit, by the source's call; i = inactive; ? = inconclusive; / = no result given; [ ] = dose if it differs, or a comment. Most compounds without a hit are left out; they make up all but 11% or so of the library. Unless noted, calls follow the shape of the dose curve; as a rule, active = well fitted inhibition curve with a large enough effect; inconclusive = small, poorly fitted or top-dose-only effect, or another doubt; inactive = no such curve, though single readings can be large or run the other way. Potency is read from the fitted curve at half-maximal effect.

SMILES	VACV mCherry inh	NS1 inh	Pf growth 48h	Vaccinia Venus	HCV inh	Pf growth 96h
O=C1CCN(CCc2ccccc2)CCN1[C@H](CO)Cc1ccccc1	i	15%	-9%	-8%	2.2µM*	?
CCCc1nnc(NC(=O)NCCN2C(=O)C3C4C=CC(C4)C3C2=O)s1 (stereo not drawn)	i	5%	0%	-16%	-2%	15%
CC1CCN(S(=O)(=O)c2ccc3c(c2)N(CC(=O)NCCCN2CCCC(C)C2)C(=O)CO3)CC1 (stereo not drawn)	/	-6%	-15%	/	4%	12µM*
CCN(Cc1ccccc1)C(=O)c1cc2c(OC)c(OC)c(OC)cc2[nH]1	/	-2%	/	/	-21%	8.3µM*
CC(NC(=S)NC1CCC(C(C)(C)C)CC1)c1ccccc1 (stereo not drawn)	/	18%	7.4µM*	/	?	9.3µM*
Cc1nn(Cc2ccc(Cl)cc2)c(C)c1NC(=O)CSc1nc2c(c(C(F)(F)F)n1)CCc1ccccc1-2	-11%	23%	?	-11%	/	4.7µM*
CSc1ccc2c(c1)C(N1CCN(C)CC1)Cc1ccccc1S2 (stereo not drawn)	?	-69%	?	?	?	?
CC1(C)OC(=O)C(=CNc2ncccn2)C(=O)O1	-10%	6%	34%	3%	12%	0%
COc1ccc(/C=C2\SC(=S)N(CCCC(=O)N3CCN(C)CC3)C2=O)cc1OC	i	/	/	10%	7%	/
CCOC(=O)C1(Cc2cccc(Cl)c2)CCCN(C(=O)CCOC)C1 (stereo not drawn)	i	1%	-4%	-4%	-1%	5%
CC1(C)NC(=O)C(CCc2ccccc2)NC1=O (stereo not drawn)	23%	/	/	3%	/	/
CN(C)S(=O)(=O)c1ccc(N2CCCC2)c(C(=O)N2CCN(S(=O)(=O)c3ccc(F)cc3)CC2)c1	-18%	/	?	-13%	7%	?
COC(=O)CC1(C(=O)OC)Oc2ccc(Br)cc2C(=O)N1c1cccc(Cl)c1Cl (stereo not drawn)	-24%[7.34 µM]	5%	?	-1%[7.34 µM]	?	13µM*
COc1ccc(CN2C(=O)c3cccnc3C2=O)cc1S(=O)(=O)N1CC(C)CC(C)C1 (stereo not drawn)	/	3%	-3%	/	5%	?
O=C(N/N=C/c1cc(Br)cc(Br)c1O)c1ccncc1	7.9µM*	/	9.3µM*	?	?	16%
C[C@@H]1CN([C@@H](C)CO)C(=O)Cc2cc(NC(=O)Nc3ccc(F)cc3)ccc2O[C@@H]1CN(C)Cc1ccc(Cl)c(Cl)c1	?	/	/	11µM*	?	/
CN1C(=O)NC(c2ccccc2[N+](=O)[O-])C2=C1CCCC2=O (stereo not drawn)	-14%	7%	-2%[0.00184 µM]	54%	9%	9.3µM*
O=C(Nc1ccc(Oc2ccccc2)nc1)C1CCCCN1Cc1cccc(O)c1 (stereo not drawn)	-17%	-2%	?	-29%	?	5.9µM*
COc1ccc2c(c1)c(CCN)c(C)n2Cc1ccccc1	-14%[7.34 µM]	-1%	?	-7%[7.34 µM]	?	-22%
Cc1cc(C(C)(C)C)oc1C(=O)N(CC(=O)NC1CCCC1)c1ccc(F)cc1	-2%	6%	?	-22%	?	?
O=C(CN(C(=O)c1ccc(Cl)cc1Cl)N1C(=O)C2C3C=CC(C3)C2C1=O)c1ccc(F)cc1 (stereo not drawn)	/	/	/	/	8%	/
Cc1nnc(-c2ccc(Cl)cc2)nc1NCCN(C)C	i	7%	-1%	-2%	10%	2%
O=C(N/N=C/c1cc(Br)cc(Br)c1O)c1cccc(N2CCCC2=O)c1	-9%	2%	75%	-13%	?	10µM*
Cc1ccc(COC(=O)c2cccc(S(=O)(=O)N3CCCCCC3)c2)cc1	i	/	?	-9%	10%	?
NC1=NC(=O)/C(=C/c2ccccc2OS(=O)(=O)c2ccccc2)S1	-25%	7%	10µM*	-18%	?	-3%
Cc1ccc(CNC(=O)CN2CCN(Cc3ccc(C)cc3)C2=O)cc1	/	-10%	/	-25%	-14%	2.9µM*
CN(C)CCN(Cc1cccs1)S(=O)(=O)c1csc(C(N)=O)c1	/	13%	20%	/	4%	?
Cc1cccc(-n2c(C)nc3cc(C(=O)NCCC4=CCCCC4)ccc32)c1	-14%	/	/	-7%	/	/
CSc1ncccc1C(=O)OCC(=O)Nc1ccc2c(c1)OCO2	0%	/	25%	2%	7%	27%
